This is a sample that favours compounds with a hit; in the whole collection about 4.3% have one here.
Wnt bcat act – Wnt/beta-catenin pathway activators, primary screen, cell-based, plate reader, single point | activation, % at 9.35 µM | AID 743398, 2014 | Wnt/beta-catenin reporter cell assay, activator | hit rate 1.2% among 300,000; in the data active = activation above about 30%, passing the limit was not always enough; inconclusive = no clear call, values can overlap the other calls;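 note: 0% = neutral control wells and 100% = positive control wells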
esBAF inh – Bmi1 luciferase reporter increase in mESCs, primary screen, esBAF inhibitor project, mouse ES cells, Bmi1 luciferase knock-in, single point; 24 h; 100% = twice the neutral-well signal; reporter increase, % at 12.5 µM; hit rate 2% among 350,000; AID 602393, 2012; in the data active = activation above about 40%; inconclusive = no clear call, values can overlap the other calls;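 note: 0% = median of the plate's neutral control wells and 100% = double that signal; a rise in the Bmi1 reporter signal indicates esBAF inhibition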
MITF act – activators of MITF-driven TRPM1 promoter reporter, primary screen, cell-based, SK-MEL-5, luciferase, single point; hit rate 0.75% among 300,000; activation, % at 12.5 µM; SK-MEL-5 TRPM1-promoter luciferase, 24 h; % of positive control, neutral wells = 0; AID 588334, 2011;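 active = mean activation of at least 80% with every replicate also reaching 80%; inconclusive = mean reaches 80% but some replicate falls short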;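 note: 0% = neutral control wells and 100% = parthenolide positive control wells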
SMARCA2 activ – SMARCA2 (BRM) function activators, primary screen, cell-based, luminescence, high throughput; AID 652017, 2013; hit rate 1% among 370,000; MG213 cells, MMTV-luciferase reporter, dexamethasone, overnight; activation, % at 9.1 µM; in the data active = activation above about 7.8%;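 note: 0% = vehicle wells and 100% = reference activator wells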
HSF1 activator – HSF-1 activators, primary screen, NIH3T3-HGL cells, MG132 stress, luminescence, single point. NIH3T3-HGL HSF-1 luciferase reporter, 8 h; 100% = twice DMSO control signal. activation, % at 9 µM. hit rate 1.7% among 300,000. AID 504408, 2011;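 active = mean replicate activation of at least 50% with a set share of replicates each reaching 50%; inconclusive = only one of those two conditions met; inactive = mean below 50% and too few replicates reaching it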;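 note: 0% = median of the neutral control wells and 100% = twice that signal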
HSF1 inh – HSF1 inhibitors in luciferase reporter cells, primary screen, cell-based, NIH3T3, luminescence; NIH3T3-HGL HSE-luciferase, MG132-induced, luminescence 8 h; hits give low values; activity change, negative = inhibition, % at 7.5 µM (by protocol); hit rate 0.77% among 300,000; AID 2098, 2009;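 active = more than half of replicate wells show activity change below -50%, luminescence cut by over half; inconclusive = some wells, but at most half, below -50%; inactive = no replicate well below -50%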;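 note: luciferase reports HSF-1 transcriptional activity via heat shock element; 0% = median of DMSO wells and -100% = zero luminescence signal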
Numbers without * were called inactive; u = inconclusive; x = no result given.

SMILES	Wnt bcat act	esBAF inh	MITF act	SMARCA2 activ	HSF1 activator	HSF1 inh
COc1ccccc1CN1[C@H](CO)[C@@H]2c3ccccc3N(C(=O)C3CCOCC3)C[C@@H]21	x	-1.6	x	x	x	x
COc1ccc(-n2cc(CNCCc3nc(C)cc(C)n3)c(-c3ccccc3Cl)n2)cc1	-0.2	5.8	13.2	0.5	32.4	12.0
CC(=O)N(c1ccccc1)c1nnc(-c2cnc(C)cn2)s1	6.8	x	97.7*	3.1	54.5*	17.6
C[C@@H]1CCCCO[C@H](CN(C)S(=O)(=O)c2ccc(Cl)cc2)[C@H](C)CN([C@H](C)CO)C(=O)c2cc(NC(=O)C3CCCCC3)ccc2O1	x	-1.9	x	x	x	x
S=C(NCCc1ccccn1)Nc1ccccc1Cl	2.2	x	7.6	7.6	13.6	-5.7
COc1ccc(NC(=O)Nc2ccc3c(c2)[C@H]2C[C@@H](CC(=O)O)O[C@@H](CO)[C@H]2O3)cc1	x	-4.5	x	x	x	x
Cc1cc(=O)n(CC(=O)O)c2ccccc12	-0.4	x	4.1	4.3	1.1	-1.7
COc1ccc(CNC(=O)C[C@H]2C[C@@H]3c4cc(NS(=O)(=O)c5ccc(F)cc5)ccc4O[C@@H]3[C@H](CO)O2)cc1	x	6.4	x	x	x	x
COc1cc2c(cc1NC(=O)c1cccnc1)oc1ccccc12	x	72.3*	71.0	3.3	19.3	21.9
COc1ccc(-n2nc3cc(N)c(Br)cc3n2)cc1	4.5	57.0*	x	3.2	13.6	7.3
C/C(=C\C(=S)Nc1ccccc1)Nc1ccc2ccccc2c1	52.2*	x	14.4	1.9	-8.6	1.3
N#Cc1c(NC(=O)/C=C/C(=O)O)sc2c1CCN(Cc1ccccc1)C2	3.2	0.4	3.9	0.8	58.7*	16.1
CCCC(=O)Nc1sc(C(=O)Nc2cccc(N)c2)c(C)c1C(=O)OC	37.1*	7.0	44.8	5.4	-71.2	-67.1*
Cc1cc(C)nc(N2CCCC(C(=O)Nc3ccc4nc(C)c(C)nc4c3)C2)n1 (centres undefined)	x	3.7	-0.5	-0.4	56.6*	24.7
COc1cc(NC(=O)c2cc(-c3ccc4c(c3)OCO4)on2)cc(OC)c1OC	-3.1	0.4	-38.8	-2.6	-7.7	-2.5
Cc1ccc2oc3ccccc3c(=O)c2c1	28.8	61.9*	100.7*	-1.5	x	x
Nc1ccccc1NC1=CC(=O)CC(c2ccco2)C1 (centres undefined)	x	14.0	-14.5	7.9*	18.9	15.0
Cc1ccc(C(=O)NC(=S)Nc2cc(-c3nc4ccccc4s3)ccc2C)cc1	x	x	54.5	7.1	59.0*	16.2
C[C@H]1CN([C@@H](C)CO)C(=O)c2cc(NC(=O)Cc3cn(C)c4ccccc34)ccc2O[C@@H]1CN(C)Cc1ccncc1	x	7.7	x	x	x	x
COc1ccc(C(=O)CSc2nc(C)cc(=O)[nH]2)cc1C	0.3	-3.2	6.2	0.1	-80.7	-76.4*
Nc1c(-c2cccs2)cnc2c(-c3ccc(F)cc3)cnn12	53.8*	2.3	71.0	4.0	u	15.2
CCCC(C)NS(=O)(=O)c1ccccc1 (centres undefined)	x	-4.2	-7.0	-1.2	-68.3	-59.3*
Cc1ccc(C(=O)/C=C/c2cn(CN3CCN(C)CC3)c3ccccc23)cc1	x	55.1*	79.7	4.7	59.7*	25.5
COc1cccc(-c2ccc3c(c2)[C@@H]2[C@@H](CCN2C(=O)c2ccc(F)cc2)[C@H](CO)N3)c1	x	-0.6	x	x	x	x
COC(=O)c1ccc(OC(=O)CS(=O)c2ccccc2[N+](=O)[O-])cc1 (centres undefined)	-0.3	x	-16.5	3.1	23.6	8.7
C=C1C(=O)C=C[C@]2(C)C[C@@H]3OC(=O)[C@](C)(O)[C@H]3C[C@@H]12	43.0*	8.6	-92.7	2.4	36.6	18.9
C[C@@H]1CN([C@H](C)CO)C(=O)Cc2cc(NC(=O)CCC(F)(F)F)ccc2O[C@H]1CN(C)S(=O)(=O)c1ccc(F)cc1	x	1.5	x	x	x	x
COc1cccc(-c2cn(CC[C@H]3CC[C@H](NC(C)=O)[C@@H](CO)O3)nn2)c1	x	-1.4	x	x	x	x
O=C(Nc1nnc(-c2ccc(F)cc2)s1)Nc1ccccc1F	6.8	x	x	-1.5	5.0	6.9

Bioassay records: PubChem BioAssay, several laboratories
